Data taken from PubChem BioAssay (NCI).
This is part of a sample that, as a whole, favours compounds with a hit. Of some 83,000 tested, about 20% had one in any assay.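 Growth was measured after 48 h exposure to one concentration of compound in 96-well plates. Values under 10 count as active.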 Unmarked numbers belong to inactive results. Activity calls are given as the source filed them.

Columns and labels:
Test in all cases: NCI-60 one-dose screen, 48 h (100 = growth as untreated, 0 = no growth, -100 = all killed)
Details in all cases: 10 µM unless noted
[1] = test system: HCT-15 colon
[2] = test system: HT29 colon
[3] = test system: SNB-75 CNS
[4] = test system: SNB-19 CNS
[5] = test system: U251 CNS
[6] = test system: PC-3 prostate
[7] = test system: UACC-62 melanoma
[8] = test system: LOX IMVI melanoma
[9] = test system: SK-MEL-28 melanoma
[10] = test system: SK-MEL-2 melanoma
[11] = test system: EKVX NSCLC
[12] = test system: SN12C renal
[13] = test system: UO-31 renal
[14] = test system: TK-10 renal
[15] = test system: ACHN renal
[16] = test system: CAKI-1 renal
[17] = test system: A498 renal
[18] = test system: CCRF-CEM leukemia
[19] = test system: MOLT-4 leukemia
[20] = test system: SK-MEL-5 melanoma

With COc1ccc(-c2[nH]c3ccc(OC)cc3c2/C=C(\C#N)S(=O)(=O)c2ccccc2)cc1 the growth [1] was 22.6%, the growth [2] was 13.2% and the growth [3] was 8.92% (active). For the same compound, the growth [4] was 31.1%, the growth [5] was 24.8% and the growth [6] was 24.8%. For the same compound, the growth [7] was 22%, the growth [8] was 36.4% and the growth [9] was 43.2%. The growth [10] was 82.6%, the growth [11] was 36.8% and the growth [12] was 44.4%. It also gave a growth [13] of 42.2%, a growth [14] of 45.7% and a growth [15] of 41.4%. The growth [16] was 74.5%, the growth [17] was -5.52% (active) and the growth [18] was 2.56% (active). For the same compound, the growth [19] was 17.6%.

In the case of NCCCNc1nc2ccc(Cl)cc2c2c(=O)c3cc(F)ccc3sc12, the growth [1] is reported as 47.9%, the growth [2] is reported as -12.1% (active) and the growth [3] is reported as 54.2%. The growth [4] was 77.1%, the growth [5] was 38.1% and the growth [6] was 58.2%. The growth [7] was 97.4%, the growth [8] was -62.3% (active) and the growth [9] was 103%. It also gave a growth [10] of 104%, a growth [11] of 81.3% and a growth [12] of 71%. For the same compound, the growth [13] was 46.3%, the growth [14] was 89% and the growth [15] was 35.4%. It also gave a growth [16] of 24.4%, a growth [17] of 23.4% and a growth [18] of 12.1%. For the same compound, the growth [19] was 8.78% (active).

With COc1c(B(O)O)cc(C)cc1-c1nc2ccc3[nH]ncc3c2c2c1CCCC2 the growth [1] was 21.6%, the growth [2] was 38.6% and the growth [3] was -34.4% (active). The growth [4] was 74%, the growth [5] was 60.6% and the growth [6] was 61.9%. It also gave a growth [7] of 69.5%, a growth [8] of 30.7% and a growth [9] of 93.8%. For the same compound, the growth [10] was 102%, the growth [11] was 54.2% and the growth [12] was 52%. The growth [13] was 23.5%, the growth [14] was 19.7% and the growth [15] was 57%. For the same compound, the growth [16] was -31.8% (active), the growth [17] was 49.2% and the growth [18] was 35.1%. It also gave a growth [19] of 19.7%.

With COc1ccc(/C=C/c2c(C(=O)/C=C/c3ccc(C(F)(F)F)cc3)c(C)nc3ccccc23)cc1 the growth [1] was -20.2% (active), the growth [2] was 7.38% (active) and the growth [3] was 25.6%. For the same compound, the growth [4] was -43.1% (active), the growth [5] was -69% (active) and the growth [6] was -23.4% (active). The growth [7] was -29% (active), the growth [9] was -50.7% (active) and the growth [10] was -12.1% (active). The growth [11] was -18.7% (active), the growth [12] was -42.9% (active) and the growth [13] was -87.7% (active). For the same compound, the growth [14] was -14% (active), the growth [15] was -94.3% (active) and the growth [16] was -38% (active). The growth [17] was -66.3% (active), the growth [18] was 7.64% (active) and the growth [19] was 6.21% (active).

Nc1ccc(Sc2ccc([N+](=O)[O-])c3nonc23)cc1 gave a growth [1] of 58.2%, a growth [2] of 70.8% and a growth [3] of 90.7%. The growth [4] was 95.6%, the growth [5] was 90.9% and the growth [6] was 87.1%. The growth [7] was 84.5%, the growth [8] was 80.3% and the growth [9] was 102%. For the same compound, the growth [10] was 96.1%, the growth [11] was 92.5% and the growth [12] was 93.7%. For the same compound, the growth [13] was 65.6%, the growth [14] was 111% and the growth [15] was 23%. The growth [16] was 103%, the growth [17] was 80.2% and the growth [18] was 27.7%. The growth [19] was 26.8%.

With COc1cc(CCC[P+](c2ccccc2)(c2ccccc2)c2ccccc2)c(OC)c(OC)c1OC the growth [1] was 68.2%, the growth [2] was 112% and the growth [3] was 29.7%. The growth [4] was 78%, the growth [5] was 77.7% and the growth [6] was 75.6%. For the same compound, the growth [7] was 31.1%, the growth [8] was 79.2% and the growth [9] was 74.4%. The growth [10] was 80.5%, the growth [11] was 72.7% and the growth [12] was 77.5%. It also gave a growth [13] of 43.7%, a growth [14] of 91% and a growth [15] of 83.4%. The growth [16] was 39.7%, the growth [17] was -6.09% (active) and the growth [18] was 65%. It also gave a growth [19] of 57.6%.

For Brc1ccc2[nH]cc(-c3nc(-c4c[nH]c5ccncc45)cs3)c2c1, the growth [1] was -67.8% (active), the growth [2] was -63.2% (active) and the growth [3] was 51.9%. For the same compound, the growth [5] was -83.9% (active), the growth [6] was -66.8% (active) and the growth [20] was -44.1% (active). The growth [7] was -79.4% (active), the growth [8] was -97.4% (active) and the growth [9] was -95.6% (active). The growth [10] was -46.8% (active), the growth [11] was -67.7% (active) and the growth [12] was -85.6% (active). The growth [13] was -83.9% (active), the growth [14] was -53% (active) and the growth [15] was -95.5% (active). For the same compound, the growth [16] was -92.6% (active), the growth [17] was 55.9% and the growth [18] was -23.3% (active). For the same compound, the growth [19] was -58.4% (active).

In the case of CCOC(=O)NCCc1ccccc1, the growth [1] is reported as 118%, the growth [2] is reported as 102% and the growth [3] is reported as 78.7%. For the same compound, the growth [4] was 103%, the growth [5] was 108% and the growth [6] was 101%. It also gave a growth [7] of 88.8%, a growth [8] of 93.9% and a growth [9] of 118%. It also gave a growth [10] of 104%, a growth [11] of 111% and a growth [12] of 99.2%. It also gave a growth [13] of 76.3%, a growth [14] of 112% and a growth [16] of 86%. For the same compound, the growth [17] was 110%, the growth [18] was 116% and the growth [19] was 90.1%.
